Experimental data from PubChem BioAssay AID492949 (National Center for Advancing Translational Sciences (NCATS), 2010).
Inconclusive results are not listed. Calls of active or inactive are those of the source. The call rests on the fitted dose curve; in most records, active means well fitted activation curve with a large enough effect; inconclusive means small, poorly fitted or top-dose-only effect; inactive means no such curve, though single readings can be large or run the other way.

Molecular target: Relaxin receptor 1 (Homo sapiens) (UniProt Q9HBX9)
Sequence (Q9HBX9 whole entry, looked up): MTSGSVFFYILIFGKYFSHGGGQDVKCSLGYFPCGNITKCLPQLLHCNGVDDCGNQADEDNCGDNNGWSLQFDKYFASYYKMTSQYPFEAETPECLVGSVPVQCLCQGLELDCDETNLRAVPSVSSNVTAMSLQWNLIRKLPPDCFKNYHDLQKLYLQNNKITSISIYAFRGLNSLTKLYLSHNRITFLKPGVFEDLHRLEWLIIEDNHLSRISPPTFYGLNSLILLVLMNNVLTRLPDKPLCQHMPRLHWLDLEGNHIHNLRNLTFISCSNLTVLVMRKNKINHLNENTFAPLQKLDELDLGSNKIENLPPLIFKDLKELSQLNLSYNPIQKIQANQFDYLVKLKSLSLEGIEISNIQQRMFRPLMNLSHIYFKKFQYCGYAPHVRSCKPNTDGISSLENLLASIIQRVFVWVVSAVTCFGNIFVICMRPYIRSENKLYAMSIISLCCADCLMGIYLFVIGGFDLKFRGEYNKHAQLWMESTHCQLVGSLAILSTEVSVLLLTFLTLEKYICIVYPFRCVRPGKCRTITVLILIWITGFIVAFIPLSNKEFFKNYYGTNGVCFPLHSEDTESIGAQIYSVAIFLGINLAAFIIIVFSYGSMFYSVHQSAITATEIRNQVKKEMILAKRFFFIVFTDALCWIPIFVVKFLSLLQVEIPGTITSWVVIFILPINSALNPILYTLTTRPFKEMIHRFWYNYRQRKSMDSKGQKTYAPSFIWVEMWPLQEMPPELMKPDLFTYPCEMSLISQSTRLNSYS
Assay: qHTS Assay for Agonists of the Relaxin Receptor RXFP1: THP1 Hit Validation; further: nearly all actives have a fitted effect of over 60% in size;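 on activation: 0% = buffer alone basal and 100% = 29 nM porcine relaxin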
Conditions: THP1-RXFP1 cells, cAMP TR-FRET, 30 min; series mostly up to 115 µM; activation: at the top concentration
Outline: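 THP1 cells stably expressing RXFP1, treated 30 min at 37 C with compounds alongside PDE4 inhibitor Ro 20174. cAMP read by HTRF TR-FRET after lysis; normalized to buffer and 29 nM porcine relaxin; EC50 from Hill fits.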
Potency means the concentration at half of the fitted maximal effect.

Potency, active:
CCN(CC)S(=O)(=O)c1ccc(C)c(NC(=O)Cn2cnc3cc([N+](=O)[O-])ccc3c2=O)c1 12.3 µM
S=c1nc[nH]c2c1[nH]c1ccc(Cl)cc12 1.55 µM
CN(C)S(=O)(=O)c1ccc(C(=O)OCC(=O)Nc2cccnc2Cl)cc1 19.4 µM
CCc1nnc(NC(=O)CSc2nc(C)nc3c2c(=O)n(C)c(=O)n3C)s1 10.9 µM
CCN(CC)c1ccc(S(=O)(=O)N2CCOCC2)cc1NC(=O)CSc1nncn1C 15.4 µM
Cc1cc(C)n2nc(C(=O)Nc3ccc4c(c3)OCCO4)nc2n1 8.68 µM
Cc1cccc2cc(C#N)c(SCC(=O)NCc3cccs3)nc12 19.4 µM
CCCN(CCC)S(=O)(=O)c1cc(CN2C(=O)c3cccnc3C2=O)ccc1OC 24.5 µM
O=C(O)CSc1ccnc2cc(Cl)ccc12 21.8 µM
Brc1ccc(-c2nn3c(-c4ccco4)nnc3s2)o1 17.3 µM
Cc1cccn2c(=O)c(/C=C3\SC(=S)NC3=O)c(NCCCN3CCOCC3)nc12 4.88 µM
CC1(C)O[C@@H]2[C@H](O1)[C@@H](COS(=O)(=O)O)O[C@H]2n1cnc2c(N)ncnc21 5.48 µM
CC(C(=O)OCC(=O)N(C)C1(C#N)CCCCC1)N1C(=O)c2ccccc2C1=O (stereo not drawn) 15.4 µM
O=C(OCc1nc2ccsc2c(=O)[nH]1)c1cccc(S(=O)(=O)N2CCOCC2)c1 43.6 µM

activation, inactive:
COc1ccc(Nc2ncc(C#N)c(N)n2)c(OC)c1 -8.23%
Cc1cc(C)c(C(=O)CSc2n[nH]c(=O)n2C2CC2)cc1C -3.41%
COC(=O)C(C)Sc1ccc2nnc(-c3ccccc3)n2n1 (stereo not drawn) -0.844%
Nc1cc2ccncc2c2ccccc12 -2.54%
O=C(Nc1ccccc1C(=O)N1CCOCC1)c1ccco1 3.58% [at 125 µM]
CC(C)n1cnc2c(N(C)c3cccc(Cl)c3)nc(N(CCO)CCO)nc21 -3.44%
CC(=O)C1C(c2ccccc2)c2c(noc2C)CC1(C)O (stereo not drawn) 3.3%
COC(=O)c1c(N2C(=O)CC(Sc3ncccc3C(=O)O)C2=O)sc(C)c1C (stereo not drawn) -8.48%
O=C(Nc1ccccc1C(=O)N1CCNCC1)c1ccco1 -2.55% [at 125 µM]
Cn1c(N)c(C(=O)CSc2nnc(NC3CCCCC3)s2)c(=O)n(C)c1=O -30.3%
O=C(Nc1ccccc1C(=O)NCCN1CCOCC1)c1ccco1 10.5% [at 125 µM]
O=C(Nc1ccccc1C(=O)NC1CCCCC1)c1ccco1 3.46% [at 125 µM]
Cc1cc(C)c(NC(=O)CS(=O)CC(=O)Nc2ccc(F)cc2F)c(C)c1 (stereo not drawn) -5.33%
CC1C/C(=N\NC(N)=S)c2cc(Cl)ccc2S1 (stereo not drawn) 4.17%
Cc1cccc(-c2nnc(SCC(=O)NC3CC3)n2C)c1 -35.5%
Nc1ncnc2c1ncn2C1OC(CO)C(O)C1O (stereo not drawn) 5.01%
CN(C)CCCn1c(SCC(=O)Nc2nc(-c3cccc(Br)c3)cs2)nc2ccccc2c1=O -13.1%
O=C(O)CNC(=O)c1ccccc1NC(=O)c1ccco1 -4.65% [at 125 µM]
CCNc1nc(NCC)nc(N(C)/N=C/c2ccco2)n1 -2.12%
Cc1cccc(N2C(=O)C(O)=C(C(=O)c3cccs3)C2c2ccc(C(C)C)cc2)n1 (stereo not drawn) -0.973%
CCN(c1ccccc1)S(=O)(=O)c1ccc(OC)c(NC(=O)C2CC(=O)N(Cc3ccccc3)C2)c1 (stereo not drawn) 1.69%
COc1cccc(CNC(=O)c2ccc(CS(=O)Cc3ccc(C)cc3)o2)c1 (stereo not drawn) 2.75% [at 43.1 µM]
O=C(Nc1ccccc1C(=O)Nc1ccccc1)c1ccco1 11.7% [at 125 µM]
O=C(O)CCNc1ccc(NCCC(=O)O)c2c1C(=O)c1ccccc1C2=O -29.2%
